Experiment [1] is described as follows: growth inhibition of DIPG glioma cells, dose response, cell-based, SU-DIPG-XVII, MIPE5.0, CellTiter-Glo, qHTS (AID 1347060; cut-off not given, nearly all actives have AC50 up to about 26 µM;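 on AC50: cells exposed to compound for 48 hours before viability readout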). Particulars: SU-DIPG-XVII viability, CellTiter-Glo ATP luminescence. (ATP-based viability assays read luminescence as a measure of living cells.)
Experiment [2] in a line: growth inhibition of DIPG glioma cells, dose response, cell-based, JHH-DIPG-1, MIPE4.0, CellTiter-Glo, qHTS (AID 1347062; cut-off not given, nearly all actives have AC50 up to about 27 µM). Particulars: JHH-DIPG-1 viability, CellTiter-Glo ATP luminescence.
Experiment [3] is described as follows: viability loss in pontine glioma line – cell-based, SU-DIPG-XXV, MIPE5.0, CellTiter-Glo, qHTS, dose response (AID 1347065; cut-off not given, nearly all actives have AC50 up to about 26 µM;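 further: cells exposed to compound for 48 hours before ATP readout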). Particulars: CellTiter-Glo ATP luminescence.
Experiment [4] is described as follows: JHH-DIPG-1 glioma cell viability, MIPE5.0 library, CellTiter-Glo luminescence, qHTS (AID 1347067; cut-off not given, nearly all actives have AC50 up to about 26 µM;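 further: cells exposed to compound for 48 hours before readout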). Particulars: JHH-DIPG-1 glioma viability, CellTiter-Glo ATP luminescence.
Experiment [5] in a line: SU-DIPG-XXV glioma cell viability, MIPE5.0 library, qHTS (AID 1347068; cut-off not given, nearly all actives have IC50 up to about 30 µM;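 on IC50: cells exposed to compound for 48 hours before viability readout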). (In general: qHTS replaces the single test concentration by a dilution series.)
The nature of experiment [6]: modifiers of HSF1 nuclear foci, imaging, Selleck Cancer Library (AID 1347162; in the data active means plate-normalised HSF1 focus index below about 0.46). Particulars: human cells, at 10 µM; SSMD: measured here: HSF1 foci SSMD mean; cell count: measured here: cell number; plate-normalised HSF1 focus index: stronger effect = lower value.
A short description of experiment [7]: growth inhibition of DIPG glioma cells, dose response, cell-based, SU-DIPG-IV, MIPE4.0, CellTiter-Glo, qHTS (AID 1347063; cut-off not given, nearly all actives have AC50 up to about 30 µM;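 further: compound exposure lasted 48 hours before the viability readout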). Particulars: SU-DIPG-IV viability, CellTiter-Glo ATP luminescence.
Experiment [8] can be described thus: growth inhibition of DIPG glioma cells, dose response, cell-based, SU-DIPG-XIII, MIPE5.0, CellTiter-Glo, qHTS (AID 1347064; cut-off not given, nearly all actives have AC50 up to about 23 µM;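 on AC50: cells exposed to compound for 48 hours before the viability read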). Particulars: SU-DIPG-XIII viability, CellTiter-Glo ATP luminescence.
A short description of experiment [9]: SU-DIPG-VI glioma cell viability, MIPE4.0 library, CellTiter-Glo luminescence, qHTS (AID 1347066; cut-off not given, nearly all actives have AC50 up to about 30 µM;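 further: cells exposed to compound for 48 hours before readout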). Particulars: CellTiter-Glo ATP luminescence.
A short description of experiment [10]: sensitizers of A549 cells to miR-34 induction, primary screen, imaging, A549 dox-inducible miR-34, nuclei and caspase counts (AID 1347080;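 active means compounds whose cell count with miR-34 switched on is under 0.7 times the count with it off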). Particulars: A549 miR-34 inducible, Hoechst nuclei count, 48 h.
The nature of experiment [11]: survival rescue of mitochondrial mutant cells in low glucose, primary screen, MELAS cybrids, Rieske KO mouse fibroblasts, CellTiter-Glo (AID 1508586;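 active means mean z-score across replicates of 1.96 or higher in either the MELAS or the Rieske mutant cell line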;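 further: z relative to plate mean and SD of compound and empty wells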).
Experiment [12] is described as follows: ovarian cancer cell viability with rucaparib, profiling panel, oncology-focused library, rucaparib conditional (AID 1508598). Particulars: patient-derived ovarian cancer cells, CellTiter-Glo viability, 144 h, stronger effect = lower value.

Inconclusive results are not listed. The source made the active and inactive calls.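 How the source made its calls, unless noted: active means normalized viability below 100% at a tested concentration; inactive means the rest.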

A word on the AC50: it is the concentration giving half of the maximal activity seen. One may read the IC50 as the point on the concentration scale where inhibition reaches its midpoint. Usually viability stands for a read-out of living cells in per cent, often relative to untreated cells.

On to `C#CCN(C)CC1=Cc2ccccc2Oc2ccccc21`, for which the result in experiment [1], in experiment [2], in experiment [3], in experiment [4] and in [5] was inactive. The SSMD in experiment [6] is 2.55. This compound returned a cell count in [6] of 6620. The plate-normalised HSF1 focus index in experiment [6] is 1.15 (inactive).
For the compound `COc1ccccc1[C@H](c1cccc2ccccc12)[C@@](C)(C#N)C(=O)N1CCC(c2cccc(C(F)(F)F)c2)CC1`, the compound was called inactive in experiment [1], in experiment [8], in experiment [3], in experiment [9], in experiment [4] and in [5]. The AC50 in [7] is 3.32 µM (active).
Regarding `NCc1c[nH]c(=S)n1[C@H]1CCc2c(F)cc(F)cc2C1`, the compound was called inactive in experiment [1], in experiment [8], in experiment [3], in experiment [4] and in experiment [5]. In addition, in [7], the AC50 was 9.35 µM (active).
Regarding `N#CCNC(=O)c1ccc(-c2ccnc(Nc3ccc(N4CCOCC4)cc3)n2)cc1`, the AC50 in experiment [1] is 16.6 µM (active); in experiment [7], 20.9 µM (active); in experiment [8] it was 13.2 µM (active); in experiment [3], 16.6 µM (active); in experiment [4], 13.2 µM (active). Moreover, the IC50 in experiment [5] was 18.6 µM (active). For the same compound, the fold change in [10] (stronger effect = lower value, cell number ratio, induced over uninduced) is 0.941 (inactive); in [10] (measured here: relative caspase fold change +Dox/-Dox) it was 0.89. Also, the cell count stood at 1150 in experiment [10] (measured here: total cells with miR-34 induction, stronger effect = lower value); 1230 in [10] (measured here: total cells without miR-34 induction); 7330 in [6]. For the same compound, the SSMD in experiment [6] was -3.51. Also, the plate-normalised HSF1 focus index in [6] was 0.876 (inactive). Moreover, the z-score in experiment [11] (MELAS cybrid survival, CellTiter-Glo 48 h, stronger effect = higher value) was 5.22 (active); in experiment [11] (Rieske KO mouse fibroblast survival, CellTiter-Glo 72 h) it was -1.38. In addition, the viability was 109% (inactive) in experiment [12] (at 0.000305 µM, OCI-C5x cells, with rucaparib 10 µM, 100% = cells with rucaparib alone); 113% (inactive) in experiment [12] (at 0.000305 µM, OCI-C5x cells, without rucaparib); 105% (inactive) in experiment [12] (at 0.000305 µM, OCI-P5x cells, with rucaparib 20 µM, 100% = cells with rucaparib alone); 104% (inactive) in [12] (at 0.000305 µM, OCI-P5x cells, without rucaparib); 103% (inactive) in [12] (at 0.00122 µM, OCI-C5x cells, with rucaparib 10 µM, 100% = cells with rucaparib alone); 108% (inactive) in experiment [12] (at 0.00122 µM, OCI-C5x cells, without rucaparib). Moreover, the viability is 105% (inactive) in experiment [12] (at 0.00122 µM, OCI-P5x cells, with rucaparib 20 µM, 100% = cells with rucaparib alone); 103% (inactive) in experiment [12] (at 0.00122 µM, OCI-P5x cells, without rucaparib); 110% (inactive) in experiment [12] (at 0.00488 µM, OCI-C5x cells, with rucaparib 10 µM, 100% = cells with rucaparib alone); 117% (inactive) in [12] (at 0.00488 µM, OCI-C5x cells, without rucaparib); 106% (inactive) in experiment [12] (at 0.00488 µM, OCI-P5x cells, with rucaparib 20 µM, 100% = cells with rucaparib alone); 96.8% (active) in experiment [12] (at 0.00488 µM, OCI-P5x cells, without rucaparib). Moreover, the viability is 109% (inactive) in experiment [12] (at 0.0195 µM, OCI-C5x cells, with rucaparib 10 µM, 100% = cells with rucaparib alone); 104% (inactive) in experiment [12] (at 0.0195 µM, OCI-C5x cells, without rucaparib); 103% (inactive) in [12] (at 0.0195 µM, OCI-P5x cells, with rucaparib 20 µM, 100% = cells with rucaparib alone); 93.3% (active) in experiment [12] (at 0.0195 µM, OCI-P5x cells, without rucaparib); 122% (inactive) in experiment [12] (at 0.0781 µM, OCI-C5x cells, with rucaparib 10 µM, 100% = cells with rucaparib alone); 116% (inactive) in experiment [12] (at 0.0781 µM, OCI-C5x cells, without rucaparib). Further, the viability in experiment [12] (at 0.0781 µM, OCI-P5x cells, with rucaparib 20 µM, 100% = cells with rucaparib alone) was 96.9% (active); in experiment [12] (at 0.0781 µM, OCI-P5x cells, without rucaparib), 92.3% (active); in experiment [12] (at 0.313 µM, OCI-C5x cells, with rucaparib 10 µM, 100% = cells with rucaparib alone), 108% (inactive); in [12] (at 0.313 µM, OCI-C5x cells, without rucaparib) it was 105% (inactive); in [12] (at 0.313 µM, OCI-P5x cells, with rucaparib 20 µM, 100% = cells with rucaparib alone), 90.7% (active); in [12] (at 0.313 µM, OCI-P5x cells, without rucaparib), 66.2% (active). Besides, the viability in experiment [12] (at 1.25 µM, OCI-C5x cells, with rucaparib 10 µM, 100% = cells with rucaparib alone) is 120% (inactive); in experiment [12] (at 1.25 µM, OCI-C5x cells, without rucaparib) it was 101% (inactive); in experiment [12] (at 1.25 µM, OCI-P5x cells, with rucaparib 20 µM, 100% = cells with rucaparib alone), 84.2% (active); in experiment [12] (at 1.25 µM, OCI-P5x cells, without rucaparib) it was 84.9% (active); in experiment [12] (at 5 µM, OCI-C5x cells, with rucaparib 10 µM, 100% = cells with rucaparib alone) it was 78.5% (active); in [12] (at 5 µM, OCI-C5x cells, without rucaparib), 109% (inactive). In addition, the viability in experiment [12] (at 5 µM, OCI-P5x cells, with rucaparib 20 µM, 100% = cells with rucaparib alone) was 46.8% (active); in experiment [12] (at 5 µM, OCI-P5x cells, without rucaparib), 49% (active).
`CC1=C[C@@H]2[C@H]([C@@H](O)C[C@@]3(C)[C@H]2C[C@@H](C)[C@]3(O)C(=O)CO)[C@@]2(C)Cc3cnn(-c4ccccc4)c3C=C12`: the AC50 in [1] is 5.25 µM (active); in experiment [7], 3.72 µM (active); in experiment [8], 9.34 µM (active); in experiment [3], 7.42 µM (active); in experiment [4], 11.8 µM (active). For the same compound, in [5], the IC50 was 16.6 µM (active).
Turning to `CCOc1cc(C(C)(C)C)ccc1C1=N[C@@](C)(c2ccc(Cl)cc2)[C@@](C)(c2ccc(Cl)cc2)N1C(=O)N1CCN(CC(=O)N2CCOCC2)CC1`, the AC50 is 11.5 µM (active) in [1], 14.5 µM (active) in experiment [8] and 10.3 µM (active) in experiment [3].

Values taken from PubChem BioAssay.
